Structures can show the parent of a compound that is named as a salt. The whole screen tested about 5,300 compounds, of which about 130 (2.5%) showed an effect of 50% or more. This is one part of a sample in which strong results are shown more often than they occur. Peptide text beside a SMILES is read from it.
Tested on: M. mycetomatis strain mm55
Conditions: primary screen, metabolic activity vs growth control; 96 h, 2 µM; inhibitor

Which “% viability” value does the source give for `CN1CCC2=C(C1)c1ccccc1Cc1ccccc12` [ONC0005445, setiptiline] here?
The value was 113.1%.

With `Cc1cc(C(=O)Nc2nc3cccc(Cl)c3n2[C@@H]2CCCCN(C(=O)/C=C/CN(C)C)C2)ccn1` [ONC0001107, nazartinib] as the compound, how does the “% viability” value read?
Its value is 39.34%.

For `CC[C@H](NC(C)C)[C@H](O)c1ccc(O)c2[nH]c(=O)ccc12` (racemic) [ONC0000846, procaterol], which “% viability” value is on record?
The value was 72.96%.

For `C[S+]([O-])c1ccc(-c2nc(-c3ccncc3)c(-c3ccc(F)cc3)[nH]2)cc1` (stereo not drawn) [ONC0000881, sb203580], which “% viability” value is on record?
Its value is 87.12%.

For `CC(C)S(=O)(=O)NC[C@H](C)c1ccc(-c2ccc(CCNS(C)(=O)=O)cc2)cc1` [ONC0000792, mibampator], which “% viability” value is on record?
The value was 65.07%.

`CN/C(=N/CCSCc1nc[nH]c1C)NC#N` [ONC0000657, cimetidine] was tested. Which “% viability” value did it give?
The value was 137.7%.

How did the “% viability” value turn out when `Oc1ccc(C2(c3ccccc3F)CCC(F)(F)CC2)cc1` [ONC0000174, ac186] was run?
The value was 93.25%.

How did the “% viability” value turn out when `C[C@@H]1CCCN1CCc1cc2cc(-c3ccc(C#N)cc3)ccc2o1` [ONC0003444, abt 239 tartrate] was run?
Its value is 49.56%.

How did the “% viability” value turn out when `CC(C)(C)NC(=O)N[C@H](C(=O)N1C[C@H]2[C@@H]([C@H]1C(=O)NC(CC1CCC1)C(=O)C(N)=O)C2(C)C)C(C)(C)C` (some centres unmarked) [ONC0001071, boceprevir] was run?
The value was 43.8%.

Which “% viability” value does the source give for `Cc1cc(O)c2c(c1)C(=O)c1cc(O)cc(O)c1C2=O` [ONC0004997, emodin] here?
The value was 57.84%.

`CC[C@H](C)[C@@H]([C@@H](CC(=O)N1CCC[C@H]1[C@H](OC)[C@@H](C)C(=O)N[C@@H](Cc1ccccc1)c1nccs1)OC)N(C)C(=O)[C@@H](NC(=O)[C@H](C(C)C)N(C)C)C(C)C` [ONC0003667, dolastin10] was tested. Which “% viability” value did it give?
Its value is 74.88%.

`[N-]=[N+]=N[C@]1(CO)O[C@@H](n2ccc(N)nc2=O)[C@H](O)[C@@H]1O` [ONC0001768, r1479] was tested. Which “% viability” value did it give?
Its value is 81.29%.

`C[C@@H]1CC2C3CCC4=CC(=O)C=C[C@]4(C)[C@@]3(F)[C@@H](O)C[C@]2(C)[C@@]1(O)C(=O)CO` (some centres unmarked) [ONC0000416, dexamethasone] was tested. Which “% viability” value did it give?
Its value is 62.67%.

For `CC1(C)[C@@H]2C[C@H]1[C@@](C)(O)[C@@H](O)C2` [ONC0005321, pinanediol], which “% viability” value is on record?
The value was 118.6%.

For `CC1=NN(c2ccc(C)c(C)c2)C(=O)/C1=N/Nc1cccc(-c2cccc(C(=O)O)c2)c1O` [ONC0004936, eltrombopag olamine], which “% viability” value is on record?
The value was 85.22%.

Which “% viability” value does the source give for `C[C@@H](c1ncncc1F)[C@](O)(Cn1cncn1)c1ccc(F)cc1F` [Voriconazole] here?
Its value is 2.12%.

For `CO[C@H]1/C=C/O[C@@]2(C)Oc3c(C)c(O)c4c(O)c(c(/C=N/N5CCN(C6CCCC6)CC5)c(O)c4c3C2=O)NC(=O)/C(C)=C\C=C\[C@H](C)[C@H](O)[C@@H](C)[C@@H](O)[C@@H](C)[C@H](OC(C)=O)[C@@H]1C` [ONC0002002, rifapentine], which “% viability” value is on record?
Its value is 77.39%.

`N=C(N)NCCC[C@@H](N)C(=O)O` [ONC0004802, larginine hcl] was tested. Which “% viability” value did it give?
Its value is 91.52%.

Which “% viability” value does the source give for `O=C1c2ccccc2NC2=CCCCCN12` [ONC0003231, 78910tetrahydroazepino21bquinazolin126hone] here?
Its value is 99.72%.

Which “% viability” value does the source give for `C[C@@H](c1nc(-c2ccc(C#N)cc2)cs1)[C@](O)(Cn1cncn1)c1ccc(F)cc1F` [Ravuconazole] here?
Its value is 0.9972%.

`N[C@@H](CN1C=CC(=O)C(=O)C1)C(=O)O` [ONC0002117, lmimosine] was tested. Which “% viability” value did it give?
Its value is 76.12%.

With `O=C1NC(=O)/C(=C\c2cccc(C(F)(F)F)c2)S1` [ONC0004444, smi4a] as the compound, how does the “% viability” value read?
The value was 130.7%.

Which “% viability” value does the source give for `[N-]=[N+]=N[C@]1(CO)O[C@@H](n2ccc(N)nc2=O)[C@@H](O)[C@@H]1O` [ONC0000950, ro9187] here?
Its value is 66.7%.

Which “% viability” value does the source give for `Cc1cnc(NC(=O)c2cc(Oc3cnc(C(=O)N(C)C)nc3)c3cc(C)oc3c2)cn1` [ONC0005563, pf04937319] here?
The value was 103.7%.

`O=c1[nH]cnc2c([C@@H]3N[C@H](CO)[C@@H](O)[C@H]3O)c[nH]c12` [ONC0001813, forodesine hydrochloride] was tested. Which “% viability” value did it give?
Its value is 95.12%.

For `CCn1c(=O)n([C@H]2CCCN(c3nccc(-c4cc5ccccc5o4)n3)C2)c2ccccc21` [ONC0001458, tcf2], which “% viability” value is on record?
Its value is 58.53%.

For `CCCCN(CCCC)CC(O)c1cc(Cl)cc2c1-c1ccc(Cl)cc1/C2=C/c1ccc(Cl)cc1` (centres unmarked) [ONC0000941, lumefantrine], which “% viability” value is on record?
Its value is 75.53%.

With `CCCCN(CCCC)CCC(O)c1cc2c(Cl)cc(Cl)cc2c2cc(C(F)(F)F)ccc12` (centres unmarked) [ONC0003518, halofantrinehcl] as the compound, how does the “% viability” value read?
Its value is 46.17%.

How did the “% viability” value turn out when `CNc1nc(-c2ccc3c(N)n[nH]c3c2)cc(N2C[C@@H](C(=O)NC3CCCCC3)CC[C@H]2C)n1` [ONC0002484, gsk2334470] was run?
Its value is 37.41%.

With `COc1c2occc2cc2ccc(=O)oc12` [ONC0005318, methoxsalen] as the compound, how does the “% viability” value read?
The value was 102.8%.

For `COc1c2ccoc2cc2oc(=O)ccc12` [ONC0003294, bergapten], which “% viability” value is on record?
The value was 47.96%.

For `O=c1ccc2c(OCCCCOc3ccccc3)c3ccoc3cc2o1` [ONC0000770, pap1], which “% viability” value is on record?
Its value is 62.21%.

For `NS(=O)(=O)OC[C@@H]1C[C@@H](n2ccc3c(N[C@H]4CCc5ccccc54)ncnc32)C[C@@H]1O` [ONC0001277, pevonedistat hydrochloride], which “% viability” value is on record?
The value was 68.15%.

Which “% viability” value does the source give for `Cc1ccc2c(c1)c1c(n2CCc2ccc(C)nc2)CCN(C)C1.Cl.Cl` [ONC0000365, latrepirdine dimebon dihydrochloride] here?
Its value is 70.26%.

How did the “% viability” value turn out when `OCCN1CCN(CCCN2c3ccccc3Sc3ccc(C(F)(F)F)cc32)CC1` [ONC0003193, fluphenazine hydrochloride] was run?
Its value is 105.7%.

With `CCCCCCCCCC(=O)OCCN1CCN(CCCN2c3ccccc3Sc3ccc(C(F)(F)F)cc32)CC1` [ONC0003289, fluphenazine decanoate] as the compound, how does the “% viability” value read?
The value was 48.22%.

For `CN1CCN(CCCN2c3ccccc3Sc3ccc(C(F)(F)F)cc32)CC1` [ONC0003239, trifluoperazine hydrochloride], which “% viability” value is on record?
Its value is 119.8%.

Which “% viability” value does the source give for `CN1CC[C@@]2(C)c3cc(O)ccc3N(C)[C@@H]12` [ONC0002771, eseroline] here?
The value was 104.2%.

For `c1ccc2c(c1)[I+]c1ccccc1-2` [ONC0002720, diphenyleneiodonium], which “% viability” value is on record?
Its value is 44.4%.

For `O=C1c2ccccc2C(=O)c2ccccc21` [ONC0002912, anthraquinone], which “% viability” value is on record?
The value was 73.56%.

For `CC(O)COC[C@H]1O[C@@H]2O[C@H]3[C@H](O)[C@@H](O)[C@@H](O[C@H]4[C@H](O)[C@@H](O)[C@@H](O[C@H]5[C@H](O)[C@@H](O)[C@@H](O[C@H]6[C@H](O)[C@@H](O)[C@@H](O[C@H]7[C@H](O)[C@@H](O)[C@@H](O[C@H]8[C@H](O)[C@@H](O)[C@@H](O[C@H]1[C@H](O)[C@H]2O)O[C@@H]8COCC(C)O)O[C@@H]7COCC(C)O)O[C@@H]6COCC(C)O)O[C@@H]5COCC(C)O)O[C@@H]4COCC(C)O)O[C@@H]3COCC(C)O` (some centres unmarked) [ONC0003826, hydroxypropylbetacyclodextrin], which “% viability” value is on record?
The value was 73.6%.

How did the “% viability” value turn out when `NCCC(=O)N[C@@H](Cc1cnc[nH]1)C(=O)O` [ONC0002788, carnosine] was run?
The value was 115.1%.

`CC[C@@H]1C(=O)N(C)c2cnc(Nc3ccc(C(=O)N[C@H]4CC[C@H](N5CCN(CC6CC6)CC5)CC4)cc3OC)nc2N1C(C)C` [ONC0005061, bi6727 volasertib] was tested. Which “% viability” value did it give?
The value was 89.64%.

`CC(C)CCN1c2nc(Nc3cc(F)c(O)c(F)c3)ncc2N(C)C(=O)C1C` (centres unmarked) [ONC0004496, bid1870] was tested. Which “% viability” value did it give?
Its value is 46.32%.

Which “% viability” value does the source give for `CC[C@@H]1C(=O)N(C)c2cnc(Nc3ccc(C(=O)NC4CCN(C)CC4)cc3OC)nc2N1C1CCCC1` [ONC0004589, bi 2536] here?
The value was 63.71%.

With `Nc1nonc1C(=NO)Nc1ccc(F)c(Cl)c1` [ONC0002386, ido5l] as the compound, how does the “% viability” value read?
Its value is 106.2%.

With `CN1CCN(C(=O)c2nc3cc(Cl)ccc3[nH]2)CC1` [ONC0003559, jnj10191584] as the compound, how does the “% viability” value read?
The value was 96.39%.

How did the “% viability” value turn out when `O=C(Nc1ccc(Cl)cc1)Nc1ccc(Cl)c(Cl)c1` [ONC0003407, triclocarban] was run?
The value was 109.1%.

Which “% viability” value does the source give for `O=C(Nc1cnc(Cl)nc1)c1ccc(F)c(F)c1` [ONC0001921, ica069673] here?
The value was 29.87%.

Which “% viability” value does the source give for `O=C(Nc1ccc(Cl)nc1)c1ccc(Cl)cc1` [ONC0002468, ica110381] here?
Its value is 70.91%.

How did the “% viability” value turn out when `CC[C@@]1(O)C(=O)OCc2c1cc1n(c2=O)Cc2c-1nc1cc(F)c(C)c3c1c2[C@@H](N)CC3.CS(=O)(=O)O` [ONC0003668, exatecan mesylate] was run?
The value was 59.4%.

`C#C[C@]1(O)CCC2C3CCC4=C(CCC(=O)C4)C3CC[C@@]21C` (some centres unmarked) [ONC0000393, norethynodrel] was tested. Which “% viability” value did it give?
The value was 78.62%.

With `O=C(COc1ccc(C(=O)c2ccccc2)cc1)NC1CCN(Cc2ccccc2)CC1` [ONC0000156, adiporon] as the compound, how does the “% viability” value read?
Its value is 92.46%.

How did the “% viability” value turn out when `O=C(NC1CCN(Cc2ccccc2)CC1)c1ccc(I)cc1` [ONC0003079, 4ibp] was run?
The value was 71.08%.

With `O=C(O)c1ccc(CN2CCC(CN[C@@H]3C[C@H]3c3ccccc3)CC2)cc1` [ONC0001137, gsk2879552] as the compound, how does the “% viability” value read?
Its value is 48.21%.

Which “% viability” value does the source give for `C[C@@H](O)[C@H](N)C(=O)N1CCC[C@H]1C(=O)N1CCC[C@H]1C(=O)N[C@H](C(N)=O)[C@@H](C)O` [ONC0002215, rapastinel trifluoroacetate] (H-TPPT-NH2) here?
The value was 53.54%.
